# Measurements taken from ChEMBL document CHEMBL3433997, “St. Jude Leishmania screening dataset” (2016).
# What was measured:
# Format in all cases: functional
# [1] = target: Solute carrier family 2, facilitated glucose transporter member 1 (Homo sapiens) (UniProt P11166); assay: ST_JUDE_LEISH: Cytotoxicity at 2uM final concentration against transgenic Leishmania Mexicana promastigotes LmGLUT1 that are glucose transport deficient and complemented with the human glucose transporter GLUT1. Activity is measured by DNA content using SYBR green in vitro
# [2] = target: Hexose transporter 1 (Plasmodium falciparum) (UniProt O97467); assay: ST_JUDE_LEISH: Cytotoxicity at 2uM final concentration against transgenic Leishmania Mexicana promastigotes LmPfHT that are glucose transport deficient and complemented with the Plasmodium falciparum hexose transporter. Activity is measured by DNA content using SYBR green in vitro
# [3] = target: Glucose transporter (Leishmania mexicana) (UniProt O61059); assay: ST_JUDE_LEISH: Cytotoxicity at 2uM final concentration against transgenic Leishmania Mexicana promastigotes LmGT2 that are glucose transport deficient and complemented with the L. Mexicana glucose transporter 2. Activity is measured by DNA content using SYBR green in vitro
# Chain of Solute carrier family 2, facilitated glucose transporter member 1 (Homo sapiens) (P11166 whole entry): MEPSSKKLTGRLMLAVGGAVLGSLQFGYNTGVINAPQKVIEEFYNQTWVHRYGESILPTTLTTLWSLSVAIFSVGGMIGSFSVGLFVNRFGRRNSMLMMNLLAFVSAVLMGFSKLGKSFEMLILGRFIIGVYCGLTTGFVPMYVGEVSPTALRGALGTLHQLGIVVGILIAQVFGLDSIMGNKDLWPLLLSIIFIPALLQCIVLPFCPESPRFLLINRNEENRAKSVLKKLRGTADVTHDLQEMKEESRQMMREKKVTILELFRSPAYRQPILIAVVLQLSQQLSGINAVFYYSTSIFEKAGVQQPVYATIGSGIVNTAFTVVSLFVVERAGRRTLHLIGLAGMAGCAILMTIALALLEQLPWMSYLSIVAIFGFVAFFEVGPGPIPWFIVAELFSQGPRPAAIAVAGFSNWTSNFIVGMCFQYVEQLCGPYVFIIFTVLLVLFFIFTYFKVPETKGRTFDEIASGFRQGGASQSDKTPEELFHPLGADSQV
Compound,inhibition [1],inhibition [2],inhibition [3]
CCCCCCCSc1ccc(CC(C)NCC(O)c2cccc(Cl)c2)cc1 (stereo not drawn),4.14%,4.49%,4.37%
NCc1cccc(-c2cccc(CN(C(=O)Nc3ccccc3)C3CCN(Cc4ccccc4)CC3)c2)c1,7.36%,6.75%,6.25%
CCCCc1ccc2[nH]cc(C3=CCN(C)CC3)c2c1Br,0.79%,-0.14%,2.44%
CCOC(C(=O)OCC1CCCN1C(C)C)(c1ccccc1)c1ccccc1 (stereo not drawn),3.57%,3.09%,1.53%
CC(=O)Nc1ccc(OCCN(CC(C)C)c2ccc(C#N)c(C(F)(F)F)c2)c(Cl)c1,3.54%,2.7%,2.53%
O=C(CC1CCCC1)N(CC1CCN(Cc2ccc(C(F)(F)F)cc2)CC1)c1ccc(N2CCOCC2)c(F)c1,13.5%,10.9%,14%
